Experimental findings from ChEMBL document CHEMBL3988442, “University of Dundee, Small-Polar-MMV Screening Library” (2021) are described below.

Structures are written as SMILES. The whole screen tested about 48,000 compounds, of which about 13,000 (27%) showed an effect of 50% or more. This is one part of the list.

The assay relates to Wolbachia pipientis. Nature of the assay: Anti-Wolbachia Cell-Based Screen. Details: scale not given: in the data most compounds retested in dose-response had high values. Particulars: 5 µM. In kind it is functional.
Turning to `CN1CCC/C1=N\S(=O)(=O)c1ccc(NC(=O)c2ccc(Cl)s2)cc1`, the “Percent Effect” value is recorded as 40.68%.
The result for `CC(C)N1CCCC2(CCN(C(=O)COCC(F)(F)C(F)F)C2)C1=O` (stereo not given) reads -9.489%; that for `CC(NCc1ccccc1CN1CCCC1=O)c1ccc(C#N)cc1` (stereo not given), -5.192%.
For `Cc1nc(C2CCCN2CC(=O)NCCOc2ccccc2)no1` (stereo not given) the value was 3.183%; for `CS(=O)(=O)C1CCN(S(=O)(=O)c2ccc(F)c(F)c2)C1` (stereo not given), 88%; for `CC(C)Cc1noc(CN(C)c2cc(N(C)C)ncn2)n1`, 110.5%.
For `CCn1cc(CN2CCCC(COc3ccccc3F)C2)cn1` (stereo not given) the value was 9.663%.
Turning to `COCC(=O)N1C[C@H]2CC[C@@]3(N=C(c4ccccc4)NC3=O)[C@H]2C1`, the “Percent Effect” value turned out to be -3.823%.
For `N[C@@H](Cc1c[nH]cn1)C(=O)N1CCC(Oc2ccc(Cl)cc2)CC1` the value was 129.2%; for `CCCNC(=O)Nc1ccc2c(c1)N(S(=O)(=O)CC)CC2`, 85.58%.
The result for `Cc1cc(C)n(CC2CN(Cc3nc(-c4ccoc4)no3)CCO2)n1` (stereo not given) reads 9.322%; that for `CC(NCc1ccncc1)c1cc2c(cc1Br)OCCO2` (stereo not given), -11.71%.
For `COC(C)c1noc(CN(C)c2ncccn2)n1` (stereo not given) the value was -22.13%; for `CCC(NC(=O)CCNC(=O)c1ccccc1F)c1cc(C)ccn1` (stereo not given), -12.53%; for `Cc1cnc(-c2nc(O)c3c(n2)CN(C(=O)C2CCOC2)CC3)cn1` (stereo not given), 177.2%.
Take `Cc1nn(C)c2nc(NC(C)c3nnn[nH]3)sc12` (stereo not given): the “Percent Effect” value turned out to be 114.7%.
Consider `CCNC(=O)CN1CCN(c2cc(C)nc(-c3ccncc3)n2)CC1`, for which the “Percent Effect” value is given as 108.7%.
The result for `CNCCN1C(=O)CC[C@H]2CN(c3ncc(F)cn3)CC[C@H]21` reads -2.163%; that for `CC(C)c1cc(NC(=O)CN2CCc3c(nc(C(C)C)n3C)C2)on1`, 6.487%.
Turning to `CN(Cc1ccsc1)C(=O)C1CCC(=O)N(Cc2ccccn2)C1` (stereo not given), the “Percent Effect” value came to 0.2635%.
The result for `Cc1ccc2nc(CN(C)Cc3ccc(C)o3)cc(=O)n2c1` reads 4.444%; that for `CCc1nc(CN2CCCN(C(=O)C3CCC3)CC2)cs1`, 7.838%; that for `Cc1nc(NC(=O)c2c(-n3cnnn3)sc(C)c2C)sc1C`, 111.3%.
For the compound `CN(Cc1cccc(F)c1)C(=O)CN1CCCC1CCc1ccccc1` (stereo not given), the “Percent Effect” value is on record as -6.226%.
The result for `O=c1c2cccnc2cnn1CC(O)c1ccc(F)c(F)c1` (stereo not given) reads -16.55%; that for `CCOCC(=O)N(Cc1ccccn1)Cc1ccccc1C`, -6.914%; that for `Cc1ccc(S(N)(=O)=O)cc1C(=O)NCC1Cc2ccccc2O1` (stereo not given), 20.46%.
The result for `O=S(=O)(c1c(F)cccc1F)N1CCC(Cn2cccn2)CC1` reads 15.84%; that for `COCCN(C/C=C/c1ccccc1)Cc1ccccn1`, -3.939%.
Turning to `Cc1nc(C2CCN(C(=O)c3ccn(C)n3)CC2)c2sccn12`, the “Percent Effect” value is given as 109.4%.
As to `O=C(CCn1cccn1)NCC(c1cccs1)N1CCCC1` (stereo not given), the “Percent Effect” value is listed as -57.56%.
For `COCC1COCCC12CCN(C(=O)CC1=CCCCC1)CC2` (stereo not given) the value was -25.41%.
The result for `Cc1cnn(CC2CN(CC(=O)Nc3sccc3C#N)CCO2)c1` (stereo not given) reads -6.28%; that for `Cc1ccc(C(=O)N2CCOCC2)cc1NCc1ccsc1`, -10.53%; that for `CN(Cc1cncs1)C1CCN(C(=O)OC(C)(C)C)CC1`, 3.797%.
For `OC1CCN(CCNc2ncc3c(n2)CCN3c2ccccc2)CC1`, the “Percent Effect” value is recorded as 0.6072%.
For `Cc1cc(N[C@@H](CO)c2ccccc2)n2nc(C)c(C)c2n1` the value was -10.16%; for `O=C(O)C(F)(F)F.O=C([C@@H]1COC[C@H]2CN(C3CCCC3)C[C@H]21)N1CCC(F)CC1`, -0.4691%; for `CNC(=O)CN1CC[C@H]2CN(C(=O)c3ccccc3F)C[C@H]2C1.O=C(O)C(F)(F)F`, 86.74%.
The result for `Cc1nc(CN2CCC3(CC2)C(=O)N(C)CCN3C)cs1.O=C(O)C(F)(F)F.O=C(O)C(F)(F)F.O=C(O)C(F)(F)F` reads 99.41%; that for `CN1CCN(C(=O)NCCNc2ncccn2)Cc2ccccc21`, 4.872%.
`CN(C)c1cc(CNC(=O)c2ccc(F)cc2F)ccn1`: the “Percent Effect” value worked out at 0.296%.
The result for `Cc1ccc(C(=O)N2CCSCC2)cc1NC(=O)Cn1cncn1` reads -1.948%; that for `CCOC(=O)N1CCC2(CCCN(C3CCOCC3)C2=O)C1` (stereo not given), 112%; that for `O=C(c1ccc(Cl)s1)N1CCC2(CNS(=O)(=O)c3cnccc3O2)C1` (stereo not given), 130.4%.
On to `COCCN(Cc1cccc(OCCO)c1)Cc1ccccc1F`, for which the “Percent Effect” value was 0.9238%.
As to `COc1c(CNCc2nnc3n2CCCCC3)c(C)nn1C.Cl`, the “Percent Effect” value stood at -7.415%.
The result for `CC(C)OC[C@H]1CCC[C@]12CN(S(=O)(=O)c1cn(C)cn1)CCO2` reads 110%; that for `O=C(O)C(F)(F)F.O=C(c1cccc(F)c1)N1CC[C@H]2[C@H]1CCN2CC1CCOCC1`, -10.34%; that for `Cc1nc(-c2ccoc2)n(CC(=O)N(C)CC(C)C)c1C`, 99.79%.
For `COc1cc2nc3n(c(=O)c2cc1OC)CCN(C(=O)C1CCC1)CC3` the value was 115.6%; for `O=C(O)C(F)(F)F.O=C(O)C(F)(F)F.O=C(c1ccsc1)N1CCC2(CC1)COCCN(Cc1ccncc1)C2`, 15.81%.
For `Cc1cc(C(=O)N2CCC3(CCCN(CC4CC4)C3=O)C2)c(C)n1C` (stereo not given) the value was -3.042%; for `COCCN1CCC2(CC1)CC(N1CCOCC1)c1ccc(C)cc12.O=C(O)C(F)(F)F.O=C(O)C(F)(F)F` (stereo not given), -12.46%.
On to `c1cc(CNCc2ccnc(N3CCOCC3)c2)c2c(c1)OCCCO2`, for which the “Percent Effect” value stood at 13.14%.
Turning to `Cc1cccc(C(=O)NCc2ccc(OCCN(C)C)cc2)c1C`, the “Percent Effect” value is reported as -6.28%.
The result for `CC1CCC(NS(=O)(=O)CC(=O)Nc2ccccc2N2CCCC2)CC1` (stereo not given) reads 3.293%; that for `CO[C@@H]1CC[C@H]2[C@H]1OCCN2C(=O)c1ccco1`, -5.889%.
For `Cc1nnc(SCCNC(=O)CC2CCc3ccccc32)s1` (stereo not given) the value was -7.078%.
Consider `CN(Cc1nccs1)c1nccc(N2CCN[C@H]3CS(=O)(=O)C[C@H]32)n1`, for which the “Percent Effect” value turned out to be -5.478%.
The result for `O=C1NCCN2CCN(Cc3ccc(Cl)c(Cl)c3)CC12` (stereo not given) reads -5.038%.
Regarding `CSc1cc(CNC(=O)CCOc2ccccc2C)ccn1`, the “Percent Effect” value amounted to 2.605%.
For `N#CC(NC(=O)CC1CCSCC1)c1cnn(-c2ccccc2)c1` (stereo not given) the value was -2.178%.
For `O=c1cc(Cn2ccnc2)nc2n1CCCN(S(=O)(=O)C1CC1)C2` the value was 102.1%.
The result for `O=c1nc(SCc2cccnc2)c2c(n1CCO)CCCC2` reads 8.765%.
